Sampled rows, rich in hits. Any-hit rate of the full collection: about 0.35%.
MBNL1 CUG block: blocks human MBNL1 binding to CUG repeat RNA. 280,000 compounds, 0.036% hits. Potency, µM (doses to about 57.5 µM), most hits filed as inhibitors. Q9NR56. TR-FRET MBNL1-His/biotin-(CUG)12 binding, 665/545 ratio; active means well fitted inhibition curve with a large enough effect in the signal ratio, with a control signal flat, not every such curve was filed as active; inconclusive means small, poorly fitted or top-dose-only effect, or effect the other way, or a change in a side signal; inactive means no such curve, though single readings can be large or run the other way; the % refers to the signal ratio
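Compounds (final 92 nM to 58 uM) are added to His-tagged MBNL1 and biotin-(CUG)12, then terbium anti-His antibody and streptavidin-XL665 (5 nM final). After 60 min at room temperature, the 665/545 nm ratio is read.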
TRPV1 potentiator: human TRPV1 potentiation. Q8NER1. TRPV1-expressing cells, Fluo-8 calcium influx, capsaicin EC20 potentiation. potentiation, % at 8.33 µM. 320,000 compounds, 0.02% hits; in the data active means potentiation above about 80%; inconclusive means between about 30% and that limit
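TRPV1-expressing cells were cultured overnight at 35.5C and loaded with Fluo-8 calcium dye for 40 to 90 min at room temperature. After a 10 s baseline, compound was added and calcium influx was read kinetically for 3 min (ex 480/em 520 nm).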
Luc counter: counter-screen: inhibitors of Kinase-Glo firefly luciferase; Q27757; Kinase-Glo luciferase, ATP luminescence, 8 min; Potency, µM (highest dose often 38.3 µM), most hits filed as inhibitors; 200,000 compounds, 0.28% hits; AID 1379; further: nearly all actives have a fitted effect of over 60% in size
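Substrate mix (final 50 mM imidazole pH 7.2, 50 mM KCl, 7 mM MgCl2, 10 uM ATP, 0.01% Tween 20, 0.05% BSA) plus pin-tool compound, then Kinase-Glo detection mix; 8 min ambient, luminescence read.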
CBFb-RUNX1 inh: inhibitors of human CBF-beta and RUNX1 interaction. AID 1477. Q01196+Q13951. 230,000 tested, under 10 active. Potency, µM (highest dose often 59.8 µM), hits mostly inhibitors. AlphaScreen CBFb-His/RUNX1-biotin binding, biochemical
Target sequence (Q01196 whole entry, looked up): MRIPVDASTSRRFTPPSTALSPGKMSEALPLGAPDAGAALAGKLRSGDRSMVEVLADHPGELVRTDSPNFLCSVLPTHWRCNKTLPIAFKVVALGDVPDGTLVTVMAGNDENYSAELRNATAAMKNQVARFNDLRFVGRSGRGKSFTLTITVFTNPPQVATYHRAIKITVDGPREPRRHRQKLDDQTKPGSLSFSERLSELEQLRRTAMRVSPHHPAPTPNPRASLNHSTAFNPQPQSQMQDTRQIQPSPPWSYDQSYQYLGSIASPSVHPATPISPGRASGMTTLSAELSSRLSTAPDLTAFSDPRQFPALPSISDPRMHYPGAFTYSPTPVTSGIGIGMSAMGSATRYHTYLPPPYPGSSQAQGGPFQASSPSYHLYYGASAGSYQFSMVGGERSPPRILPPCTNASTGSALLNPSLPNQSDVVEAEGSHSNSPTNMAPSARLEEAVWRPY
Target sequence (Q13951 whole entry, looked up): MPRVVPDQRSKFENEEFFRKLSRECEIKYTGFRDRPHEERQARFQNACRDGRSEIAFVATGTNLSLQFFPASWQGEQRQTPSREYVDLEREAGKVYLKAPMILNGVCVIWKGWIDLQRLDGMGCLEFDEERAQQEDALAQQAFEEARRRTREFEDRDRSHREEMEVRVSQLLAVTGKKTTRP
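Read-out: AlphaScreen. Format: His-CBF-beta with biotinylated RUNX1 (30 nM each) preincubated 20 min, compound 15 min, Ni-chelate plus streptavidin beads 90 min; room temperature throughout.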
TRPV1 ag: activates the human vanilloid receptor TRPV1. Q8NER1. TRPV1-expressing cells, Fluo-8 calcium influx, agonist mode. activation, % at 8.33 µM. 320,000 compounds, 0.19% hits. AID 540275; in the data active means activation above about 80%; inconclusive means between about 30% and that limit
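TRPV1-expressing cells were cultured overnight at 35.5C and loaded with Fluo-8 calcium dye for 40 to 90 min at room temperature. After a 10 s baseline, compound was added and calcium influx was read kinetically for 3 min (ex 480/em 520 nm).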
TCR act: activators of T cell receptors. AID 504894. 330,000 tested, under 10 active. Potency, µM (doses to about 9.22 µM), actives largely listed as activators. primary human leukocytes, anti-CD3, IL-2 HTRF, 48 h
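Using a-CD3 beads without co-stimulation, primary human leukocytes were exposed to compounds for 48 hr. An HTRF IL-2 kit measured the cytokine, with europium-to-d2 energy transfer producing emission at 665nm upon 320nm excitation.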
A number is an active result; 0 = inactive; ? = inconclusive; - = not tested or not shown; [ ] = dose if it differs, or a comment. Unless noted, the call rests on the fitted dose curve; in most records, active means well fitted curve in the direction sought with a large enough effect; inconclusive means small, poorly fitted or top-dose-only effect, or another doubt; inactive means no such curve, though single readings can be large; an effect the other way counts as inactive or inconclusive.

SMILES	MBNL1 CUG block	TRPV1 potentiator	Luc counter	CBFb-RUNX1 inh	TRPV1 ag	TCR act
Cc1ccsc1/C=C/c1ccc2cccc(O)c2n1	0	0	0	0	0	0
CCc1ccc2[nH]c(=O)c(CN(Cc3ccccc3OC)C(=O)Nc3ccccc3OC)cc2c1	0	0	0	0	0	0
COc1ccc(C(=O)O/N=C(\C)c2ccccc2)cc1	0	0	13µM	0	0	0
O=C(O)c1c2c(c(O)c3c1CN(C1CCCCC1)CO3)OCN(C1CCCCC1)C2	-	-	0[7.66 µM]	-	-	-
Cc1cccc(NC(=O)CN2C(=O)S/C(=C\c3ccc(O)c([N+](=O)[O-])c3)C2=O)c1	?	84	0	0	0	-
CC(C)(C)C(=O)CSc1ncnc2c1cnn2Cc1ccccc1	0	0	-	-	90	0
O=C(O)c1ccccc1C(=O)Nc1cc2c(cc1Br)-c1ccccc1C2=O	-	-	0[7.66 µM]	-	-	-
C/C(=N/O)[C@@H]1C[C@H](CC(=O)O)C1(C)C	-	-	0[7.66 µM]	-	-	-
Cc1oc(=O)c(NC(=O)c2ccccc2)cc1C(N)=O	?	0	0	0	0	0
O=C(CCCOc1ccc(Cl)cc1Cl)Nc1ccncc1	0	0	0	0	80	-
COc1ccc(C2=Nn3c(nnc3-c3cc(OC)ccc3OC)SC2)c(OC)c1	-	-	-	0	-	-
Oc1ccc(/C=N/Nc2cc(N3CCOCC3)nc(N3CCOCC3)n2)cc1O	?	0	0	0	?	0
CCCCCCC(=O)O	-	-	-	0	-	0
CC(OC(=O)CC1CCCCC1)C(=O)Nc1ccc(F)cc1 (stereo not given)	-	0	-	-	83	0
CCC(C)Sc1cc(-c2nc3ccc(C)cn3c2NCc2ccccc2)ccc1OC (stereo not given)	-	-	-	-	-	0
O=C(N/N=C/c1ccsc1)c1ccccn1	0	0	?	0	0	0
COc1cc(O)c2c(O)c3c(c4c2c1[C@@]1(C4)C(C)=CCCC1(C)C)[C@H](O)[C@@]1(O)CC(=O)C(C(N)=O)=C(O)[C@]1(O)C3=O	-	-	0[7.66 µM]	-	-	-
O=C1c2ccccc2C(=O)c2c(Nc3ccc(CCO)cc3)ccc(O)c21	?	0	-	-	0	0
O=C(O)c1ccc(F)c(S(=O)(=O)Nc2cccc(F)c2)c1	-	-	0	-	-	-
Cc1cc(C)cc(C(=O)Nn2cnnc2)c1	0	82	-	-	0	0
OCc1cc2c(cn1)[nH]c1ccccc12	-	-	-	0	-	-
Oc1cccc(/C=N/Nc2cc(N3CCOCC3)nc(N3CCOCC3)n2)c1	-	0	0	0	93	0
COc1ccc2c3c([nH]c2c1)[C@H]1C[C@@H]2[C@@H](C[C@@H](O)[C@H](OC)[C@H]2C(=O)O)CN1CC3	-	-	0[7.66 µM]	-	-	-
Cc1csc(NC(=O)c2cccn2C)n1	0	0	?	0	0	0
COC(=O)c1ccc(N)cc1O	0	0	0	0	0	0
SMILES	MBNL1 CUG block	TRPV1 potentiator	Luc counter	CBFb-RUNX1 inh	TRPV1 ag	TCR act
O=C(/C=C/c1ccc2c(c1)OCO2)c1cccs1	-	-	8.9µM	0	-	-
O=C(c1ccco1)n1c(=S)nc2ccccn21	0	0	13µM	0	0	0
COc1ccc(-c2cc(C(=O)N/N=C/c3ccc(O)cc3)[nH]n2)cc1	-	-	0	-	-	-
Cc1cccc2nc(=S)n(C(=O)c3ccco3)n12	0	0	3.2µM	0	0	-
Clc1ccc(-c2nc(-c3ccccn3)no2)cc1Cl	0	0	10µM	0	0	-
CC(=O)c1cccc(NC(=O)/C=C/c2ccc([N+](=O)[O-])s2)c1	?	0	0	0	84	0
Cc1ccc2c(c1)[nH]c1c(N3CCN(Cc4ccccc4)CC3)ncnc12	0	0	0	?	0	-
CCCCOc1ccc(C(=O)Nc2ccncc2)cc1	0	0	0	0	93	0
CCC(C)Sc1ccc(-c2nc3ccc(C)cn3c2NCc2ccccc2)cc1OC (stereo not given)	-	0	-	-	88	0
CC(=O)c1ccc(N2CCN(C(=O)Nc3ccc(Cl)cc3)CC2)cc1	0	0	0	0	84	0
COc1ccc(C(=O)O/N=C(/c2ccccc2)c2ccncc2)cc1	0	0	0	0	0	0
Cc1cc(-c2nc3ccccc3[nH]2)ccc1N	-	0	10µM	0	0	0
c1ccc(-c2nc3ccccc3[nH]2)cc1	0	0	-	-	0	0
Cc1nc(NCCc2ccccc2)c2oc3ccccc3c2n1	0	0	0	0	81.6	0
C(=C\c1nc2ccccc2[nH]1)/c1ccccc1	0	0	3.55µM	0	?	0
C/C(=N/NC(=O)c1ccncc1)c1ccc(NC(=O)c2ccccc2)cc1	0	0	-	-	?	0
NS(=O)(=O)Nc1c(Br)cc(Br)c2cccnc12	-	0	-	-	0	-
CC(C)(C)c1ccc(S(=O)(=O)/C=C\C#N)cc1	-	-	0	0	-	-
COc1ccc(/C=C/C(=O)Nc2cccnc2Cl)cc1	?	0	-	-	84.9	0
C/C(=N\NC(=O)c1ccncc1)c1cccc(NC(=O)c2ccc(C(C)(C)C)cc2)c1	0	0	-	-	85	0
COc1cccc(N2CCN(c3nc(C)cc(=O)[nH]3)CC2)c1	0	0	-	-	96.9	0
Cc1nc(Nc2ccc3c(c2)OCO3)c2oc3ccccc3c2n1	0	0	0	0	0	0
COc1ccc(/C=N/Nc2nccnc2Cl)c(OC)c1	?	0	12.6µM	0	0	0
c1ccc(-c2nc3ccccc3[nH]2)nc1	0	0	7.9µM	0	0	0
C=CCc1cccc2cc(C(=O)NNC(=O)c3ccncc3)c(=O)oc12	0	0	0	0	81	0
OC1(c2ccc(Cl)cc2)CCN(Cc2cn[nH]c2-c2ccc(F)cc2)CC1	-	0	-	0	0	0
COc1ccc(CN2CN(c3ccc(Cl)cc3)C(=O)N(n3cnnc3)C2)cc1	?	0	0	0	0	0
COc1cc(C/C=C\c2ccccc2)c(OC)cc1O	-	-	0	?	-	-
